We go through 73 molecules from the antibiotic and cytotoxicity screens of Wong et al. (2023).

SMILES strings stand for the structures. In all, about 39,000 compounds went through this assay and about 3,300 (8.5%) were called active. Shown is part of a subset that was picked to be rich in actives.

In this experiment the test system is HepG2. Description: cytotoxicity call (relative viability < 0.9). The settings on record: 10 µM.
Turning to `NCCCC[C@@H]1NC(=O)[C@H]2C[C@@H](C(=O)NCc3ccc(F)cc3)[C@@H](c3cccc(OCCO)c3)N2C1=O`, the cytotoxicity call is “inactive”.

For `COCCc1nc2c(c(=O)n(C)c(=O)n2C)n1C`, the cytotoxicity call is “inactive”.

As for `O=S1(=O)C[C@H](NCCO)[C@@H](O)C1`, the cytotoxicity call was “inactive”.

Turning to `C[C@@H]1CN([C@H](C)CO)S(=O)(=O)c2ccc(C#Cc3ccc(F)cc3)cc2O[C@@H]1CN(C)S(=O)(=O)c1ccc(F)cc1`, the cytotoxicity call was “inactive”.

For the molecule `Cc1ccc(S(=O)(=O)Nc2cc([C@@H](C(=O)OC(C)C)C(=O)C(F)(F)F)c(O)c3ccccc23)c(C)c1`, the cytotoxicity call is “inactive”.

`Cn1c(=O)[nH]c(=O)c2c(=O)cc[nH]c21`: the cytotoxicity call was “inactive”.

For `C[C@@H]1CN([C@@H](C)CO)C(=O)c2cc(C#Cc3ccccc3F)cnc2O[C@H]1CN(C)C(=O)Cc1ccncc1`, the cytotoxicity call is “inactive”.

As to `C[C@@H]1CN([C@H](C)CO)C(=O)Cc2cc(NS(=O)(=O)c3cccs3)ccc2O[C@H]1CN(C)CC1CC1`, the cytotoxicity call is “inactive”.

As to `C[C@@H]1CN([C@H](C)CO)C(=O)Cc2cc(NC(=O)C3CC3)ccc2O[C@H]1CN(C)Cc1ccc2c(c1)OCO2`, the cytotoxicity call was “inactive”.

For the molecule `C[C@@H]1CN([C@@H](C)CO)C(=O)Cc2cc(NC(=O)Nc3ccc(F)cc3)ccc2O[C@H]1CN(C)Cc1ccc(-c2ccccc2)cc1`, the cytotoxicity call is “active”.

In the case of `C[C@@H]1CN([C@H](C)CO)C(=O)c2cccc(NS(=O)(=O)c3ccc(F)cc3)c2O[C@H]1CN(C)S(=O)(=O)c1cn(C)cn1`, the cytotoxicity call was “inactive”.

Consider `C[C@@H]1CN([C@H](C)CO)C(=O)c2cc(NS(=O)(=O)c3ccc(Cl)cc3)ccc2O[C@@H]1CN(C)C(=O)Nc1ccc(C(F)(F)F)cc1`, for which the cytotoxicity call is “active”.

In the case of `CC(C)(C)NC[C@@]1(CO)SC(N)=NC1=O`, the cytotoxicity call is “inactive”.

For `CCOC(=O)c1cc2c(c(-c3ccccc3)n1)[C@@H](CCO[Si](C)(C)C(C)(C)C)N([S@](=O)C(C)(C)C)C2`, the cytotoxicity call was “inactive”.

Consider `COc1ccc(C#Cc2ccc3c(c2)[C@]2(C(=O)N3)[C@H](c3ccccc3OCCO)N3[C@H](c4ccccc4)[C@H](c4ccccc4)OC(=O)[C@H]3[C@@H]2C(=O)O)cc1`, for which the cytotoxicity call is “inactive”.

On to `Cc1cccnc1[C@H](c1ccc(F)cc1)N(C)C(=O)C1CCN(CCOc2ccc(Cl)cc2Cl)CC1`, for which the cytotoxicity call was “inactive”.

As for `C[C@@H]1CN([C@@H](C)CO)S(=O)(=O)c2ccc(Br)cc2O[C@H]1CN(C)CC1CCOCC1`, the cytotoxicity call was “inactive”.

On to `COc1ccc(S(=O)(=O)Nc2ccc3c(c2)CC(=O)N([C@H](C)CO)C[C@@H](C)[C@@H](CN(C)C)O3)cc1`, for which the cytotoxicity call is “active”.

As for `COc1cccc(C#Cc2cnc3c(c2)C(=O)N([C@H](C)CO)C[C@H](C)[C@@H](CN(C)C(=O)C2CCC2)O3)c1`, the cytotoxicity call was “inactive”.

Turning to `Cc1noc(C)c1NC(=O)N(C)C[C@H]1OCCCC[C@@H](C)Oc2ccc(NC(=O)CCC(F)(F)F)cc2C(=O)N([C@H](C)CO)C[C@H]1C`, the cytotoxicity call is “inactive”.

`CO[C@H]1CN(C)C(=O)c2cc(NC(=O)C3CC3)ccc2OC[C@@H](C)N(C(=O)C2CCOCC2)C[C@H]1C`: the cytotoxicity call is “inactive”.

With `CC(C)NC(=O)Nc1ccc2c(c1)CC(=O)N([C@H](C)CO)C[C@H](C)[C@@H](CN(C)S(=O)(=O)c1ccccc1)O2`, the cytotoxicity call is “inactive”.

In the case of `CCCN(C)C[C@H]1OCCCC[C@H](C)Oc2ccc(NC(=O)Nc3cccc4ccccc34)cc2C(=O)N([C@@H](C)CO)C[C@H]1C`, the cytotoxicity call is “inactive”.

Take `O=C(C[C@H]1CC[C@@H]2[C@H](COC[C@@H](O)CN2C(=O)Nc2ccc(Cl)cc2)O1)NC1Cc2ccccc2C1`: the cytotoxicity call was “inactive”.

With `CCCNC(=O)[C@@]1(c2ccc([N+](=O)[O-])cc2)CC(=O)N(CC23CC4CC(CC(C4)C2)C3)[C@@H]1c1ccc(CO)cc1I`, the cytotoxicity call is “inactive”.

Regarding `C[C@@H]1CN([C@@H](C)CO)C(=O)c2cc(NC(=O)CCN3CCOCC3)ccc2O[C@@H]1CN(C)C(=O)Nc1ccc2c(c1)OCO2`, the cytotoxicity call is “active”.

On to `C[C@@H]1CN([C@H](C)CO)C(=O)Cc2cc(NC(=O)Nc3ccc4c(c3)OCO4)ccc2O[C@@H]1CN(C)Cc1ccc(Cl)c(Cl)c1`, for which the cytotoxicity call was “inactive”.

With `CN1C[C@]2(CCN(C(=O)c3cn(CCN4CCNCC4)nn3)C2)OC1=O`, the cytotoxicity call is “inactive”.

With `C[C@H]1CC/C=C\[C@H]2O[C@@]34C=CCN(Cn5nnc6ccccc65)C(=O)[C@H]3N(CCCCCCO)C(=O)[C@@H]4[C@@H]2C(=O)O1`, the cytotoxicity call was “inactive”.

Turning to `C[C@@H]1CN([C@H](C)CO)C(=O)Cc2cc(NC(=O)C3CCCCC3)ccc2O[C@@H]1CN(C)Cc1ccc(Oc2ccccc2)cc1`, the cytotoxicity call was “inactive”.

In the case of `Cc1ccc(S(=O)(=O)Nc2ccc3c(c2)C(=O)N([C@@H](C)CO)C[C@H](C)[C@@H](CN(C)S(=O)(=O)c2ccc(F)cc2)OCCCC[C@@H](C)O3)cc1`, the cytotoxicity call is “inactive”.

`CN1CCN(C(=O)C[C@@H]2CC[C@H]3[C@@H](COC[C@@H](O)CN3C(=O)C3CC3)O2)CC1`: the cytotoxicity call is “inactive”.

With `O=C(C[C@@H]1C[C@@H]2c3cc(NC(=O)Nc4ccccc4F)ccc3O[C@@H]2[C@@H](CO)O1)NCc1ccc(Oc2ccccc2)cc1`, the cytotoxicity call was “active”.

On to `Cc1nc(N)sc1-c1ccnc(Nc2ccc(N3CCOCC3)cc2)n1`, for which the cytotoxicity call was “active”.

For the molecule `C[C@H](CO)N1C[C@H](C)[C@@H](CN(C)C(=O)Nc2ccc3c(c2)OCO3)Oc2ncc(-c3cncnc3)cc2C1=O`, the cytotoxicity call was “active”.

Consider `COc1ccc([C@@H](O)[C@@H](CCO)OC)cc1O`, for which the cytotoxicity call was “inactive”.

Take `C[C@H]1CN([C@@H](C)CO)S(=O)(=O)c2ccc(C#Cc3ccccc3)cc2O[C@H]1CN(C)S(=O)(=O)c1cn(C)cn1`: the cytotoxicity call was “inactive”.

As to `C[C@@H]1CN([C@@H](C)CO)C(=O)c2cc(NC(=O)c3ccccc3)ccc2O[C@@H](C)CCCCO[C@H]1CN(C)Cc1ccncc1`, the cytotoxicity call was “inactive”.

As to `C[C@@H]1CCCCO[C@H](CN(C)S(=O)(=O)c2ccc(F)cc2)[C@H](C)CN([C@@H](C)CO)C(=O)c2cc(NC(=O)Nc3ccc(C(F)(F)F)cc3)ccc2O1`, the cytotoxicity call was “active”.

With `CCN(CC)CCNC(=O)COc1ccc(OC)cc1.Cl`, the cytotoxicity call was “inactive”.

For the molecule `CN1C2CCC1CC(OC(c1ccccc1)c1ccccc1)C2.CS(=O)(=O)O` (stereo not drawn), the cytotoxicity call is “active”.

For the molecule `Cc1cccc(=O)n1CCCCN`, the cytotoxicity call is “inactive”.

Turning to `C[C@H]1CCCCO[C@H](CN(C)S(=O)(=O)c2ccc(Cl)cc2)[C@@H](C)CN([C@@H](C)CO)C(=O)c2cc(NC(=O)NC3CCCCC3)ccc2O1`, the cytotoxicity call is “inactive”.

`C[C@H]1CCCCO[C@H](CN(C)C(=O)CCC(F)(F)F)[C@@H](C)CN([C@@H](C)CO)C(=O)c2cc(NS(=O)(=O)c3cccs3)ccc2O1`: the cytotoxicity call is “inactive”.

Consider `Cc1ccc(S(=O)(=O)N(C)C[C@H]2Oc3cc(C#Cc4ccccc4)ccc3S(=O)(=O)N([C@@H](C)CO)C[C@H]2C)cc1`, for which the cytotoxicity call was “inactive”.

As to `COc1ccc(-c2cc(=O)c3c(OC)c(OC)c(OC)c(OC)c3o2)cc1`, the cytotoxicity call is “inactive”.

For `C[C@@H]1O[C@@H](O[C@H]2[C@H](O)[C@@H](O)[C@H](OC(=O)[C@]34CCC(C)(C)C[C@H]3C3=CC[C@H]5[C@@]6(C)CC[C@H](O[C@@H]7O[C@H](C(=O)O)[C@@H](O)[C@H](O)[C@H]7O)C(C)(C)[C@@H]6CC[C@@]5(C)[C@]3(C)CC4)O[C@@H]2CO)[C@H](O)[C@H](O)[C@H]1O`, the cytotoxicity call was “inactive”.

For the molecule `O=C1OCC=C[C@H]2O[C@@]34C=CCN(c5ccc(Cl)cc5)C(=O)[C@H]3N(CCCCCCO)C(=O)[C@@H]4[C@@H]12`, the cytotoxicity call is “inactive”.

As for `O=C1N[C@@H](c2ccccc2)COCc2cn(nn2)CC[C@@H](Cc2ccc(C(F)(F)F)cc2)C(=O)N[C@@H](c2ccccc2)COCc2cn(nn2)CC[C@H]1Cc1ccc(C(F)(F)F)cc1`, the cytotoxicity call is “inactive”.

For the molecule `Oc1ccc(Cl)c2c1CCC2`, the cytotoxicity call is “inactive”.

As for `C[C@H](CO)N1C[C@H](C)[C@@H](CN(C)Cc2ccc(C(=O)Nc3ccccc3N)cc2)Oc2ccc(NC(=O)Cc3ccccc3)cc2C1=O`, the cytotoxicity call is “inactive”.

Regarding `CN(C)CC(=O)N[C@H]1CC[C@@H](CCNC(=O)C2CCC2)O[C@H]1CO`, the cytotoxicity call was “inactive”.

`C[C@@H]1CCCCO[C@@H](CN(C)Cc2ccccc2)[C@H](C)CN([C@H](C)CO)C(=O)c2cc(NC(=O)Nc3ccc(F)cc3)ccc2O1`: the cytotoxicity call was “inactive”.

Take `C[C@H](CO)N1C[C@H](C)[C@H](CN(C)S(C)(=O)=O)Oc2c(NC(=O)Nc3ccccc3)cccc2C1=O`: the cytotoxicity call is “inactive”.

Consider `C[C@H]1CN([C@@H](C)CO)C(=O)c2cccc(NS(=O)(=O)c3ccc(Cl)cc3)c2O[C@@H]1CN(C)Cc1ccc(C(=O)Nc2ccccc2N)cc1`, for which the cytotoxicity call was “inactive”.

For `C[C@@H]1CCCCO[C@H](CN(C)Cc2ccccc2)[C@@H](C)CN([C@H](C)CO)C(=O)c2cc(NC(=O)Nc3ccc(F)cc3)ccc2O1`, the cytotoxicity call was “inactive”.

As for `C[C@@H]1CN([C@@H](C)CO)C(=O)c2cc(NS(=O)(=O)c3ccc(Cl)cc3)ccc2O[C@@H](C)CCCCO[C@H]1CN(C)C(=O)CCC(F)(F)F`, the cytotoxicity call was “inactive”.

Regarding `C[C@@H]1CCCCO[C@H](CN(C)Cc2ccc(C(F)(F)F)cc2)[C@H](C)CN([C@@H](C)CO)C(=O)c2cc(NS(=O)(=O)c3cccs3)ccc2O1`, the cytotoxicity call was “active”.

On to `C[C@@H]1CCCCO[C@@H](CN(C)Cc2ccc(Cl)c(Cl)c2)[C@@H](C)CN([C@H](C)CO)C(=O)c2cc(NC(=O)CCCN(C)C)ccc2O1`, for which the cytotoxicity call was “active”.

`CC(C)c1ccccc1Cc1cc(C(=O)Nc2ccc(S(=O)(=O)c3ccccc3C(C)(C)C)cc2)c(O)c(O)c1O`: the cytotoxicity call was “active”.

On to `CCCNC(=O)N1C[C@]2(CCN(CC2)S(=O)(=O)c2ccc(cc2)OC)c2c(n(c3cc(ccc23)OC)C)[C@H]1CO`, for which the cytotoxicity call is “inactive”.

On to `C[C@@H]1CN([C@@H](C)CO)C(=O)c2cc(N(C)C)ccc2O[C@@H](C)CCCCO[C@H]1CN(C)C(=O)CCCN(C)C`, for which the cytotoxicity call was “inactive”.

For `CN1CCN(C(=O)C[C@@H]2CC[C@@H](NC(=O)Cc3ccccn3)[C@@H](CO)O2)CC1`, the cytotoxicity call was “inactive”.

Regarding `C[C@H]1CN([C@@H](C)CO)C(=O)Cc2cc(NC(=O)Cn3cnnn3)ccc2O[C@H]1CN(C)C(=O)Nc1ccc(C(F)(F)F)cc1`, the cytotoxicity call is “inactive”.

For the molecule `C[C@@H]1CN([C@H](C)CO)S(=O)(=O)c2ccc(-c3cccc(C#N)c3)cc2O[C@H]1CN(C)C(=O)c1ccncc1`, the cytotoxicity call was “inactive”.

On to `COc1ccc(S(=O)(=O)N(C)C[C@@H]2Oc3ccc(NS(=O)(=O)c4ccccc4)cc3CC(=O)N([C@H](C)CO)C[C@H]2C)cc1`, for which the cytotoxicity call is “inactive”.

With `COc1ccccc1[C@@H](NC(=O)C1CCN(CCc2ccc(Br)cc2)CC1)c1ccccn1`, the cytotoxicity call is “inactive”.

In the case of `COC(=O)[C@H](Cc1ccc(-n2cc(-c3cccc(/C=C/C(=O)NO)c3)nn2)cc1)N1CC2=C[C@H]([C@@H](O)Cc3ccccc3)n3c(=O)n(C)c(=O)n3[C@@H]2[C@@H](C2CC2)O1`, the cytotoxicity call was “active”.

For `CN(c1ncccc1CNc1nc(Nc2ccc3c(c2)CC(=O)N3)ncc1C(F)(F)F)S(C)(=O)=O`, the cytotoxicity call is “active”.

As to `C[C@@H]1CN([C@@H](C)CO)C(=O)Cc2cc(NC(=O)Nc3ccc(C(F)(F)F)cc3)ccc2O[C@@H]1CN(C)C(=O)Nc1cccc2ccccc12`, the cytotoxicity call is “inactive”.

Regarding `C[C@H](CO)N1C[C@H](C)[C@H](CN(C)Cc2ccc(Cl)c(Cl)c2)Oc2ccc(NC(=O)CCCCCC(=O)Nc3ccccc3N)cc2CC1=O`, the cytotoxicity call was “inactive”.

As for `CCSc1nc(-c2ccc(C)cc2)cc(C(F)(F)F)c1C#N`, the cytotoxicity call is “inactive”.

For the molecule `C[C@@H]1CCCCO[C@@H](CN(C)Cc2ccccc2)[C@@H](C)CN([C@H](C)CO)C(=O)c2cc(NC(=O)Nc3ccc(C(F)(F)F)cc3)ccc2O1`, the cytotoxicity call was “active”.
